In the library only some 12% were active in any assay of this set; here they are far more common.
Sfp PPTase inh – blocks B. subtilis Sfp PPTase activity. 310,000 compounds, 3.5% hits. Biochemical Sfp PPTase activity, qHTS. Q9F4F7. AID 1490. Potency, µM, hits mostly inhibitors;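 note: the enzyme is Sfp with the accession as filed and its product quenches rhodamine fluorescence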
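Fluorescence-quenching assay with 15 nM Sfp, 5 uM rhodamine-CoA and 12.5 uM BHQ-2-labelled ybbR peptide in pH 7.6 Hepes/MgCl2 buffer. Enzyme was pre-incubated with compound for 15 min at room temperature. Rate was taken from the 30-min fluorescence change (525/598 nm).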
HP1b chromo inh – inhibitors of HP1-beta chromodomain binding to methylated histone tails | 390,000 compounds, 0.56% hits | Potency, µM (titrated, usually from 114 µM), usual class: inhibitors | AlphaScreen HP1-beta / biotin-H3K9me3 peptide binding | P83916; note: nearly all actives have a fitted effect of over 70% in size
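Compound inhibition of the preformed complex between 50 nM HP1-beta and 50 nM biotinylated H3K9me3 peptide was read by AlphaScreen. Buffer was PBS pH 7.4 with 0.01% Tween-20. Incubations ran 30 min at room temperature, with 10 ug/mL donor/acceptor beads.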
G9a inh – blocks human histone lysine methyltransferase G9a; Q96KQ7; G9a H3K9 monomethylation, AlphaScreen, 2 h; Potency, µM (top dose mostly 102 µM), hits mostly inhibitors; 350,000 compounds, 8.8% hits; AID 504332; note: nearly all actives have a fitted effect of over 75% in size
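Using a bead-based AlphaScreen, monomethylated H3K9 product from 2 h room-temperature reactions (G9a 20 nM, peptide 500 nM, SAM 20 uM) was detected with 0.5 ug/mL rabbit anti-H3K9me1 antibody.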
JMJD2A Tudor – inhibitors of human JMJD2A Tudor domain; 390,000 compounds, 4.4% hits; Potency, µM (highest dose often 114 µM), usual class: inhibitors; O75164; AID 504339; AlphaScreen JMJD2A-Tudor / H3K4me3 peptide binding; note: nearly all actives have a fitted effect of over 50% in size
BAZ2B block – blocks human BAZ2B. Q9UIF8. AlphaScreen BAZ2B-H3K14Ac peptide displacement. Potency, µM (series often up to 114 µM), actives largely listed as inhibitors. 360,000 compounds, 4.4% hits. AID 504333; note: nearly all actives have a fitted effect of over 60% in size
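Inhibition is scored as reduced AlphaScreen emission. The BAZ2B/b-H3(5-23)K14Ac complex (50 nM each) in PBS pH 7.4, 0.01% Tween-20 meets compound (up to 110 uM) for 30 min at RT before bead addition.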
L3MBTL1 inh – L3MBTL1 (human) inhibition; 230,000 compounds, 0.66% hits; Potency, µM (series often up to 57.1 µM), hits mostly inhibitors; AlphaScreen L3MBTL1–H3K9me1 peptide binding; note: nearly all actives have a fitted effect of over 60% in size
Target sequence (Q9Y468 whole entry, looked up): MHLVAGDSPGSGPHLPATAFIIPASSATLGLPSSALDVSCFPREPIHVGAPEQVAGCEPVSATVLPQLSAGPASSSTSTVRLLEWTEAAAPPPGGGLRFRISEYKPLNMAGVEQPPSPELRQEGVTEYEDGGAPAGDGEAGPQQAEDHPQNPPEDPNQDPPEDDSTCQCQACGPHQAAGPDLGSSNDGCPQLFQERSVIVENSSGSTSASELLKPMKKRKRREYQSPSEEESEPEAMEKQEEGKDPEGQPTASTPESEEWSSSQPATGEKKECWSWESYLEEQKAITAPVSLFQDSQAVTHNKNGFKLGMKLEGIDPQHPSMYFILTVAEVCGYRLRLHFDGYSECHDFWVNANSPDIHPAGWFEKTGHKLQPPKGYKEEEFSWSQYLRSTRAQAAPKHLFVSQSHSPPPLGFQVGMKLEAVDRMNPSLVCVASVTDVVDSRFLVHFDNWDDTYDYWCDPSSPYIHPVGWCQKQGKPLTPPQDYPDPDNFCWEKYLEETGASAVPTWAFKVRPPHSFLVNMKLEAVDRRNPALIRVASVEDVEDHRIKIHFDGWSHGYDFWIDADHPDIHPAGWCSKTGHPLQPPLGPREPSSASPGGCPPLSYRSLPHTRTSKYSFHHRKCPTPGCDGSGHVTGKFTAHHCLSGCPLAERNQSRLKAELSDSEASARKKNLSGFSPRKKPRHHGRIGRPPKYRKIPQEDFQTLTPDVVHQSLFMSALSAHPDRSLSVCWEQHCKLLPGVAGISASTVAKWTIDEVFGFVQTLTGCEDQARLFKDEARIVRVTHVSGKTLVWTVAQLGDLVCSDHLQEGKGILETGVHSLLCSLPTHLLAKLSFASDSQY
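First, the protein-peptide complex forms for 30 min at room temperature (L3MBTL1 50 nM, biotinylated H3K9me1 peptide 75 nM). Next, compounds are pin-transferred and incubated 30 min. Finally, AlphaScreen beads are added and read after 30 min.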
Of the large screens only hits and unclear results are named; the others gave an inactive call. Calls come from the whole dose curve; as a rule, active = well fitted curve in the direction sought with a large enough effect; inconclusive = small, poorly fitted or top-dose-only effect, or another doubt; inactive = no such curve, though single readings can be large; an effect the other way counts as inactive or inconclusive.

Cc1cc(C)cc(N(CC(=O)Nc2ccc(C(F)(F)F)cc2)S(=O)(=O)c2c(C)[nH]c(=O)[nH]c2=O)c1	G9a inh 25µM (no result: L3MBTL1 inh)
Cc1ccc(NS(=O)(=O)Cc2ccccc2)nc1	G9a inh 28µM
CCN(C(=O)COc1ccc2ccc(=O)oc2c1)C1CCCCC1	none (no result: Sfp PPTase inh, G9a inh, BAZ2B block)
CC1=C(c2ccc(C)c(C)c2)S(=O)(=O)N=C1N1CCC(C(=O)Nc2cccc(F)c2)CC1	HP1b chromo inh inconclusive (no result: Sfp PPTase inh, L3MBTL1 inh)
O=C(CN1C(=O)NC2(CCCC2)C1=O)N1CCN(c2ccccc2O)CC1	G9a inh inconclusive (no result: Sfp PPTase inh)
CCOC(=O)COc1ccc2nsnc2c1	none
O=C1CCN(S(=O)(=O)c2ccc(Cl)cc2)N1	G9a inh inconclusive
O=C(O)c1ccc(S(=O)(=O)Nc2cccc(CP(=O)(c3ccccc3)c3ccccc3)c2)cc1	G9a inh inconclusive
COc1ccc(OCC(=O)NNC(=S)NC(=O)c2ccc(Br)o2)cc1	G9a inh 22µM (no result: L3MBTL1 inh)
CCOCCc1nn2c(=O)cc(COC(=O)C3CCCCC3)nc2s1	none (no result: Sfp PPTase inh, L3MBTL1 inh)
O=C(CNC(=O)c1cccs1)Nc1ncccc1O	BAZ2B block 56µM (no result: Sfp PPTase inh)
N#Cc1nc(-c2ccc(Cl)cc2)oc1N1CCCCC1	Sfp PPTase inh inconclusive, G9a inh inconclusive, JMJD2A Tudor inconclusive, BAZ2B block 39.8µM
O=Cc1cn(CCOc2ccccc2)c2ccccc12	none
O=C(CSc1nnnn1-c1ccccc1)N1CCc2ccccc21	G9a inh 13µM (no result: L3MBTL1 inh)
CC(=O)N1CCOc2cc(S(=O)(=O)Nc3cccc(C(F)(F)F)c3)c(Cl)cc21	none (no result: Sfp PPTase inh)
CC(NC(=O)COc1ccc(Br)cc1)C1CCCO1 (stereo unspecified)	none (no result: L3MBTL1 inh)
Cc1ccc(/C=C/C(=O)N2CC(=O)Nc3ccccc32)o1	Sfp PPTase inh 7.08µM, G9a inh inconclusive, BAZ2B block inconclusive
Cc1ccccc1-n1c(SCc2csc(Nc3ccccc3)n2)nnc1-c1cccnc1	G9a inh 25µM, JMJD2A Tudor inconclusive, BAZ2B block inconclusive
CCOCCCNC(=O)c1cc(=O)[nH]c2ccc(S(=O)(=O)N3CCCC3)cc12	none (no result: Sfp PPTase inh, L3MBTL1 inh)
Cc1nn(-c2ccccc2)c(C)c1/C=N/N1CCN(Cc2ccccc2)CC1	G9a inh 17µM (no result: HP1b chromo inh, JMJD2A Tudor, BAZ2B block, L3MBTL1 inh)
CNC(=O)c1c(NC(=O)CCS(=O)(=O)c2ccccc2)sc2c1CCN(C(=O)OC)C2	G9a inh 50µM (no result: Sfp PPTase inh)
CCCCn1c(=O)[nH]c(=O)c2c1nc(-c1ccsc1)n2Cc1ccccc1	none (no result: L3MBTL1 inh)
CCn1c(C)c(C2=CCN(S(=O)(=O)c3ccccc3)CC2)c2ccccc21	HP1b chromo inh inconclusive, G9a inh 39.8µM, JMJD2A Tudor inconclusive, BAZ2B block inconclusive
CC(C)C[C@@H](CN)NC(=O)c1nc[nH]c1C(=O)N[C@@H](C)C(=O)CNC[C@H](C)NC(=O)c1nc[nH]c1C(=O)N[C@@H](CC(C)C)C(=O)O	JMJD2A Tudor 50µM (no result: Sfp PPTase inh, G9a inh, BAZ2B block, L3MBTL1 inh)
COc1ccc(CNC(=O)CSC(=S)N2CCCC2)cc1	none (no result: Sfp PPTase inh)
COc1ccc(CNC2CC(C)N(C)CC2C)cc1OC (stereo unspecified)	none
CCOc1ccc(CCNc2nc3ccccc3n3cnnc23)cc1OCC	none
CSc1ncccc1C(=O)Nc1cc(Cl)ccc1N1CCOCC1	none (no result: Sfp PPTase inh, G9a inh, BAZ2B block)
COc1ccc(S(=O)(=O)N2CCCCCC2)cc1	none (no result: L3MBTL1 inh)
COc1ccccc1NC(=O)COC(=O)C1C2CC3OC(=O)C1C3C2 (stereo unspecified)	none (no result: L3MBTL1 inh)
O=c1[nH][nH]c2c(N=Cc3ccccc3O)ccc(F)c12	Sfp PPTase inh 7.94µM, HP1b chromo inh 11.2µM, G9a inh 8.91µM, JMJD2A Tudor inconclusive, BAZ2B block 10µM, L3MBTL1 inh 3.55µM
COc1ccc(S(=O)(=O)Cc2ccc(C(=O)O)o2)cc1	none (no result: L3MBTL1 inh)
COc1cc(/C=C2/SC(=S)N(CCC(=O)Nc3ccc(C(=O)O)cc3)C2=O)cc(OC)c1OC	JMJD2A Tudor inconclusive, BAZ2B block inconclusive (no result: G9a inh, L3MBTL1 inh)
CC(=O)Nc1ccc(S(=O)(=O)N2CCC(N3CCCC3)CC2)cc1	HP1b chromo inh inconclusive, G9a inh 50.1µM, JMJD2A Tudor 3.55µM, BAZ2B block inconclusive (no result: L3MBTL1 inh)
Cc1ccc(S(=O)(=O)Cc2ccc(C(=O)N3CCc4ccccc4C3)o2)cc1	HP1b chromo inh inconclusive, G9a inh 50µM, JMJD2A Tudor 56µM, BAZ2B block 50µM (no result: L3MBTL1 inh)
COc1ccc(N2CC(NC(=O)Cc3cccs3)CC2=O)cc1 (stereo unspecified)	none (no result: Sfp PPTase inh, L3MBTL1 inh)

Bioassay records deposited in PubChem BioAssay by National Center for Advancing Translational Sciences (NCATS).
